Measured values reported in the supplement of paper PMC11060735.
Hit rate of the full screen: of about 1,800 compounds, about 50 (3%) showed activity. Shown is part of a subset that was picked to be rich in actives. Values without a mark were called inactive.

Tested on: mouse p16Ink4a+/- lung fibroblasts (INKBRITE, bleomycin-injured)
Assay: percentage of GFP+ (p16Ink4a+) fibroblasts among all cells in well; higher = less depletion of p16Ink4a+ cells, active = 20 or less
Conditions: 1 µM; 3 days

SMILES	percentage of GFP+
O=P1(NCCCl)OCCCN1CCCl (stereo not given) [Ifosfamide]	45.7%
Cc1cc(C(=O)CN2CCCC2)c(C)n1-c1ccc(F)cc1	51.3%
CCCN1C[C@H](CSC)C[C@@H]2c3cccc4[nH]cc(c34)C[C@H]21 [Pergolide]	54.5%
CC[C@@H]1[C@@H](C)O[C@@](O)([C@@H](C)[C@H](O)[C@H](C)[C@H]2OC(=O)/C=C/C=C/[C@H](C)[C@H]([C@@H](C)[C@@H](O)[C@H](C)[C@@]3(O)C[C@@H](O[C@H]4C[C@H](O)[C@H](O)[C@H](C)O4)[C@H](CC)[C@@H](C)O3)OC(=O)/C=C/C=C/[C@H]2C)C[C@H]1O[C@H]1C[C@H](O)[C@H](O)[C@H](C)O1 [Elaiophylin]	11.1% (active)
CCC1=C[C@@H]2CN3CCc4c([nH]c5ccccc45)[C@@](C(=O)OC)(C2)[C@@H]13 [Catharanthine]	47.9%
C=CC[C@]1(O)CC[C@H]2[C@@H]3CCC4=CC(=O)CCC4=C3C=C[C@@]21C [Altrenogest]	48.5%
CC(C)[C@]12O[C@H]1[C@@H]1O[C@]13[C@]1(O[C@H]1C[C@H]1C4=C(CC[C@@]13C)C(=O)OC4)[C@@H]2O [Triptolide]	4.17% (active)
CN1c2ccccc2C(NCCCCCCC(=O)O)c2ccc(Cl)cc2S1(=O)=O (stereo not given) [Tianeptine]	29.5%
CO[C@H]1CCC(O[C@H]2C[C@H]([C@]3(C)CC[C@]4(C[C@H](O)[C@@H](C)[C@@H]([C@@H](C)/C=C(\C)C(=O)[C@H](C)C[C@H](C)C(=O)O)O4)O3)O[C@]3(O[C@@H]([C@H]4O[C@@](O)(CO)[C@H](C)C[C@@H]4C)C[C@@H]3C)[C@@H]2C)O[C@@H]1C (stereo not given in full) [Nanchangmycin]	18.5% (active)
CN1CCN(c2nc3ccccc3nc2Cl)CC1	42.1%
CCC1(C)CC(=O)NC(=O)C1 [Bemegride]	48.1%
C[C@](O)(COc1ccc(C#N)cc1)C(=O)Nc1ccc(C#N)c(C(F)(F)F)c1	43.3%
CN1CCC(c2c[nH]c3ccc(O)cc23)CC1	45.6%
Cc1ccccc1-n1c(Cn2ncc3c(N)ncnc32)nc2cccc(C)c2c1=O	38.7%
O=[N+]([O-])c1ncc[nH]1 [Azomycin]	43.5%
